Experimental findings from PubChem BioAssay (NCI) are described below.

Structures are written as SMILES. About 83,000 compounds went through this panel and 20% of them were active in at least one assay; those are over-represented in the sample as a whole.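 Single-dose data. Exposure time 48 hours. Values below 10 considered active.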 Unmarked numbers belong to inactive results. The source made the active and inactive calls.

Common to all, as to assay: NCI-60 one-dose screen, 48 h (100 = growth as untreated, 0 = no growth, -100 = all killed)
In one assay the test system is MDA-MB-468 breast. The conditions noted are these: 10 µM unless noted.
Another assay relates to NCI-H226 lung. The conditions noted are these: 10 µM.
For the next assay, the system named is HOP-62 NSCLC. Conditions: 10 µM.
Another assay concerns NCI-H460 lung. Conditions: 10 µM.
In the next assay the test system is A549/ATCC NSCLC. The conditions noted are these: 10 µM.
Another assay deals with COLO 205 colon. The conditions noted are these: 10 µM.
Another assay has as its system DU-145 prostate. Conditions: 10 µM.
A further assay relates to K-562 leukemia. Conditions: 10 µM.
Another assay relates to SF-539 CNS. The conditions noted are these: 10 µM.
The next assay relates to M14 melanoma. Conditions: 10 µM.
A further assay has as its system HCT-15 colon. Conditions: 10 µM.
The test system of the next assay is HT29 colon. Conditions: 10 µM.
A further assay relates to SNB-75 CNS. The conditions noted are these: 10 µM.
The next assay relates to SNB-19 CNS. The conditions noted are these: 10 µM.
A further assay deals with U251 CNS. The conditions noted are these: 10 µM.
In the next assay the test system is PC-3 prostate. The conditions noted are these: 10 µM.
The subject of a further assay is LOX IMVI melanoma. The conditions noted are these: 10 µM.
A further assay deals with MOLT-4 leukemia. Conditions: 10 µM.
For another assay, the system named is RPMI-8226 leukemia. The conditions noted are these: 10 µM.
The subject of another assay is SK-OV-3 ovarian. Conditions: 10 µM.

For `COc1ccc(OC)c(/C=C/c2nnc(Nc3ccc(Cl)cc3)o2)c1`, in the assay with MDA-MB-468 breast, the growth was 66%.
`COc1cc(-c2nc3ccc(C)cc3[nH]2)ccc1OCc1nnc(-c2ccccc2Br)o1`: the growth in the assay on NCI-H226 lung was 65.3%; in the assay with HOP-62 NSCLC, 73.7%; in the assay on NCI-H460 lung it was 72.8%; with A549/ATCC NSCLC, 65.1%; in the assay with COLO 205 colon, 72.8%; in the assay on DU-145 prostate, 80.7%. Moreover, the growth in the assay on K-562 leukemia is 55.8%; in the assay with SF-539 CNS, 24.4%; in the assay with M14 melanoma it was 71.2%; in the assay on HCT-15 colon it was 36.4%; in the assay on HT29 colon it was 20%; with SNB-75 CNS it was 112%. In addition, the growth in the assay with SNB-19 CNS is 73.9%; in the assay with U251 CNS, 57.7%; with PC-3 prostate, 56.1%; in the assay with LOX IMVI melanoma it was 71.8%; in the assay on MOLT-4 leukemia it was 41.2%; with RPMI-8226 leukemia, 30.1%. Further, the growth with SK-OV-3 ovarian was 75.1%; with MDA-MB-468 breast, 61.6%.
On to `O=C(O)CCN1C(=O)/C(=C/C=C/c2ccc([N+](=O)[O-])o2)SC1=S`, for which the growth with A549/ATCC NSCLC was 10.4%; with DU-145 prostate, 26.3%; with K-562 leukemia it was 11.1%; with SNB-75 CNS it was 24.2%; with LOX IMVI melanoma, -100% (active); with MOLT-4 leukemia, -20.4% (active). For the same compound, the growth is -19.3% (active) with RPMI-8226 leukemia, 63.5% in the assay on SK-OV-3 ovarian and -77.8% (active) with MDA-MB-468 breast.
`COc1cc(C2CC(c3ccc(Oc4ccc(Cl)cc4)cc3)=NN2c2nc(-c3ccc(Cl)cc3)c(C#N)c(N3CCOCC3)n2)cc(OC)c1OC` (stereo unspecified): the growth was 90.4% with NCI-H226 lung; 98.9% in the assay on HOP-62 NSCLC; 107% with NCI-H460 lung; 97.9% in the assay with A549/ATCC NSCLC; 101% in the assay with COLO 205 colon; 106% in the assay with DU-145 prostate. Also, the growth with K-562 leukemia was 97.5%; in the assay on SF-539 CNS it was 95.7%; in the assay with M14 melanoma, 99%; with HCT-15 colon it was 95.7%; in the assay on HT29 colon it was 106%; in the assay with SNB-75 CNS, 78.3%. The growth in the assay on SNB-19 CNS is 102%; in the assay on U251 CNS it was 102%; with PC-3 prostate, 92%; with LOX IMVI melanoma, 80.6%; with MOLT-4 leukemia, 105%; in the assay on RPMI-8226 leukemia, 104%. For the same compound, the growth with SK-OV-3 ovarian was 102%; in the assay with MDA-MB-468 breast, 107%.
Regarding `O=C(CN1CCN(c2ncnc3c2cnn3-c2ccccc2)CC1)Nc1ccc(Br)cc1`, the growth is 62.5% in the assay on NCI-H226 lung; 84.6% with HOP-62 NSCLC; 57.7% in the assay on NCI-H460 lung; 75.2% in the assay on A549/ATCC NSCLC; 70.6% with COLO 205 colon; 67.9% in the assay with DU-145 prostate. Besides, the growth is 42.8% with K-562 leukemia; 82.3% with SF-539 CNS; 59.3% with M14 melanoma; 45.2% in the assay on HCT-15 colon; 73.3% in the assay on HT29 colon; 80.9% with SNB-75 CNS. Besides, the growth was 69.3% in the assay with SNB-19 CNS; 76.2% in the assay with U251 CNS; 49.1% with PC-3 prostate; 81.8% with LOX IMVI melanoma; 15% in the assay with MOLT-4 leukemia; 42.6% with RPMI-8226 leukemia. Further, the growth in the assay on SK-OV-3 ovarian is 76.7%; with MDA-MB-468 breast it was 49.2%.
Take `O=C1S/C(=C\c2ccc([N+](=O)[O-])cc2)C(=O)N1CCN1CCCCC1`: the growth in the assay with NCI-H226 lung is 105%; with HOP-62 NSCLC it was 112%; in the assay with NCI-H460 lung it was 115%; with A549/ATCC NSCLC it was 110%; in the assay on COLO 205 colon, 113%; in the assay on DU-145 prostate, 119%. In addition, the growth in the assay on K-562 leukemia is 98.1%; in the assay on SF-539 CNS, 112%; in the assay on M14 melanoma, 98.6%; with HCT-15 colon, 92.6%; with HT29 colon it was 121%; with SNB-75 CNS it was 104%. In addition, the growth in the assay with SNB-19 CNS is 98.6%; in the assay on U251 CNS it was 102%; in the assay with PC-3 prostate it was 94.3%; in the assay on LOX IMVI melanoma, 98.6%; in the assay on MOLT-4 leukemia, 101%; with RPMI-8226 leukemia, 106%. Moreover, the growth in the assay on SK-OV-3 ovarian was 102%; in the assay with MDA-MB-468 breast it was 99.5%.
Take `C=C1C(=O)O[C@H]2[C@H]1CC/C(Cn1cc(-c3ccc(OC)cc3)nn1)=C\CC[C@@]1(C)O[C@@H]21`: the growth with MDA-MB-468 breast was -42.8% (active).
Take `COc1ccc(C(=O)COc2ccc(NC(=O)Nc3ccccc3)cc2)cc1`: the growth was 87.6% with NCI-H226 lung; 101% with HOP-62 NSCLC; 76.6% in the assay on NCI-H460 lung; 80.9% with A549/ATCC NSCLC; 107% with COLO 205 colon; 105% with DU-145 prostate. Besides, the growth is 94.6% with K-562 leukemia; 97% in the assay with SF-539 CNS; 93.6% in the assay on M14 melanoma; 80.3% in the assay with HCT-15 colon; 103% with HT29 colon; 87.9% with SNB-75 CNS. The growth in the assay on SNB-19 CNS is 93.3%; in the assay with U251 CNS, 86.5%; in the assay with PC-3 prostate, 83.1%; in the assay on LOX IMVI melanoma it was 58.9%; in the assay on MOLT-4 leukemia it was 73.9%; in the assay on RPMI-8226 leukemia it was 93.3%. Further, the results for the growth in the assay with SK-OV-3 ovarian and in the assay on MDA-MB-468 breast were 105% and 80.9%, respectively.
Turning to `COc1ccc(Cn2cc(C#N)c(N)c2C(C)=O)c(OC)c1`, the growth was 102% with NCI-H226 lung; 105% in the assay with HOP-62 NSCLC; 108% in the assay with NCI-H460 lung; 103% in the assay on A549/ATCC NSCLC; 125% with COLO 205 colon; 107% in the assay with DU-145 prostate. Further, the growth with K-562 leukemia is 103%; with SF-539 CNS it was 96.2%; in the assay with M14 melanoma it was 99.8%; in the assay with HCT-15 colon, 102%; in the assay with HT29 colon, 117%; with SNB-75 CNS, 111%. The growth in the assay on SNB-19 CNS is 105%; in the assay on U251 CNS it was 105%; in the assay with PC-3 prostate, 97.6%; with LOX IMVI melanoma, 99.6%; with MOLT-4 leukemia it was 105%; with RPMI-8226 leukemia it was 105%. The growth is 99.8% in the assay with SK-OV-3 ovarian and 99.5% in the assay with MDA-MB-468 breast.
Turning to `Cn1cc(-c2cc(N)n3nc(-c4cn(C)c5ccccc45)cc3n2)c2cc(F)ccc21`, the growth in the assay on NCI-H226 lung was -39.8% (active); in the assay on HOP-62 NSCLC it was -64.6% (active); in the assay with NCI-H460 lung it was -61.6% (active); in the assay on A549/ATCC NSCLC it was -23.5% (active); in the assay on COLO 205 colon it was -82.3% (active); in the assay on DU-145 prostate it was -2.27% (active). In addition, the growth in the assay on K-562 leukemia is 0.146% (active); with SF-539 CNS, -81.6% (active); in the assay on M14 melanoma, -83.6% (active); in the assay with HCT-15 colon, -80.2% (active); in the assay with HT29 colon, -72.2% (active); in the assay with SNB-75 CNS it was -67% (active). Moreover, the growth in the assay with SNB-19 CNS was -6.35% (active); in the assay on U251 CNS it was -77% (active); with PC-3 prostate it was -28% (active); in the assay with LOX IMVI melanoma, -86.2% (active); with MOLT-4 leukemia, -14.4% (active); in the assay on RPMI-8226 leukemia, -13.3% (active). For the same compound, the growth was -77.7% (active) in the assay on SK-OV-3 ovarian and -36.3% (active) with MDA-MB-468 breast.
